According to PubChem BioAssay (Tox21):
Records with an inconclusive call do not appear. Calls of active or inactive are those of the source. Unless noted, calls come from the whole dose curve; as a rule, active = well fitted curve in the direction sought with a large enough effect in the repeat runs; inconclusive = weak or mixed curves; inactive = no such curve, though single readings can be large; an effect the other way counts as inactive or inconclusive.

Legend:
[1] = qHTS assay to identify small molecule agonists of H2AX (AID 1224845; active = well fitted activation curve with a large enough effect in the signal ratio in the repeat runs, not every such curve was filed as active; the % refers to the signal ratio; note: potency is the fitted concentration of half-maximal effect)
Summary of the method: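 Wild-type CHO-K1 cells plated overnight, then exposed 3 hr at 37C to compounds at 15 concentrations (0.76% DMSO). Lysed, then HTRF anti-pH2AX(S139)-cryptate/anti-H2AX-d2 detection after 24 hr at room temperature; emissions 665 and 620 nm.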

[2] = qHTS assay to identify small molecule agonists of the hypoxia (HIF-1) signaling pathway (AID 1224846; active = well fitted activation curve with a large enough effect in the signal ratio in the repeat runs, not every such curve was filed as active; the % refers to the signal ratio)
Summary of the method: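 Beta-lactamase FRET read-out (CCF4-AM substrate) from ME-180 cells carrying an HRE-driven bla reporter, after 17 hrs compound exposure at 37C/5% CO2. Cells were seeded at 2,000 per well in 0.5% dialyzed FBS medium and preincubated 5 hrs.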

[3] = qHTS assay to identify small molecule agonists of H2AX - cell viability counter screen (AID 1224847; calls by dose curve; note: nearly all actives have a fitted effect of over 30% in size; note: potency is the fitted concentration of half-maximal effect; for activity change, negative = cytotoxicity: top concentration of the series differs between compounds)
Summary of the method: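 We seed wild-type CHO-K1 cells overnight, treat them for 3 hr at 37C with compounds in 15-concentration series, and quantify remaining viability by CellTiter-Glo luminescence.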

[4] = qHTS assay to identify small molecule agonists of the estrogen related receptor (ERR) signaling pathway from Tox21 library (AID 1224849; calls by dose curve; note: nearly all actives have a fitted effect of over 15% in size); details: ERR reporter cell line, ONE-Glo luciferase, 18 h; at 92.4 µM (top of the series) unless noted
Summary of the method: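 Luminescence readout (ONE-Glo, 30 min RT) after 18 h compound exposure at 37 C of NTP-supplied ERR reporter cells; cells were plated 6 h before compound addition by pin tool.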

[5] = qHTS RealTime-Glo MT Cell Viability Assay in HepG2 cells - 24 hour (AID 1224867); note: nearly all actives have a fitted effect of over 50% in size
Summary of the method: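 HepG2 suspension premixed with RealTime-Glo reagents is plated at 600 cells per well and left 5 h at 37 C/5% CO2. Compounds in DMSO then go in, and bioluminescence reflecting viable cell number is recorded over 40 h.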

[6] = qHTS RealTime-Glo MT Cell Viability Assay in HEK293 cells - 32 hour (AID 1224868); note: nearly all actives have a fitted effect of over 50% in size; note: potency is the fitted concentration of half-maximal effect; for activity change, negative = cytotoxic: top concentration of the series differs between compounds
Summary of the method: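 Reads taken at 0, 8, 16, 24, 32 and 40 h from the same wells. HEK293 cells (600/well) carried RealTime-Glo reagents from seeding, with compound added after a 5 h settle at 37 C.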

[7] = A CellTox Green Cytotoxicity Assay to monitor cytotoxicity in HEK293 cells - 0 hour (AID 1224869); note: nearly all actives have a fitted effect of over 50% in size; note: potency is the fitted concentration of half-maximal effect
Summary of the method: (§1)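 Read-out: fluorescence of a cell-impermeant cyanine dye staining DNA of dead cells, proportional to cytotoxicity. HEK293, 600 cells/well with reagent, compound (23 nL DMSO) added after 5 h; reads at 0, 8, 16, 24, 32, 40 h.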

[8] = qHTS RealTime-Glo MT Cell Viability Assay in HepG2 cells - 40 hour (AID 1224870); note: nearly all actives have a fitted effect of over 50% in size
Summary of the method: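 HepG2 cells mixed with RealTime-Glo MT reagents (NanoLuc plus cell-permeant prosubstrate) were seeded at 600 cells/well, incubated 5 h at 37 C/5% CO2, then pinned with compounds in DMSO; nonlytic luminescence tracked viability during 40 h treatment.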

[9] = A CellTox Green Cytotoxicity Assay to monitor cytotoxicity in HEK293 cells - 40 hour (AID 1224871); note: nearly all actives have a fitted effect of over 45% in size; note: potency is the fitted concentration of half-maximal effect
Summary of the method: as §1
% is set by controls: 0 for no effect and ±100 for the full control effect.

CCN(CC)C(C)=O
inactive: Potency [1] | outcome [2] | Potency [3] | activity change, positive = activation [4] 2.9% | Potency [5] | Potency [6] | Potency [7] | Potency [8] | Potency [9]

CC(C)CC=O
inactive: Potency [1] | outcome [2] | Potency [3] | Potency [5] | Potency [6] | Potency [7] | Potency [8] | Potency [9]

CN1CCN(C2=Nc3ccccc3Sc3ccc(Cl)cc32)CC1
inactive: Potency [1] | outcome [2] | Potency [3] | activity change, positive = activation [4] 1.89% [at 42.5 µM] | Potency [5] | Potency [6] | Potency [7] | Potency [8] | Potency [9]

O=C1c2cccc(O)c2C(=O)c2c(O)cc(CO)cc21
inactive: Potency [1] | outcome [2] | Potency [3] | activity change, positive = activation [4] -22.2% | Potency [5] | Potency [7] | Potency [8] | Potency [9]

CCC(=O)OC(C)(C)C1CC=C(C)CC1 (stereo not given)
inactive: Potency [1] | outcome [2] | Potency [3] | activity change, positive = activation [4] -6.48% | Potency [5] | Potency [7] | Potency [9]

CCCCCCCCCC=O
inactive: Potency [1] | outcome [2] | Potency [3] | Potency [5] | Potency [6] | Potency [7] | Potency [8] | Potency [9]

Cc1ccc(C)o1
inactive: Potency [1] | outcome [2] | Potency [3] | activity change, positive = activation [4] 0.55% | Potency [5] | Potency [6] | Potency [7] | Potency [8] | Potency [9]

CC(=O)O[C@H]1C[C@@H]2CC[C@@H]3[C@H](CC[C@@]4(C)[C@H]3C[C@H]([N+]3(C)CCCCC3)[C@@H]4OC(C)=O)[C@@]2(C)C[C@@H]1N1CCCCC1
inactive: Potency [1] | outcome [2] | Potency [3] | Potency [5] | Potency [6] | Potency [7] | Potency [8] | Potency [9]

N#Cc1c(F)cccc1F
inactive: Potency [1] | outcome [2] | Potency [3] | Potency [5] | Potency [6] | Potency [7] | Potency [8] | Potency [9]

CC(CN)CCCN (stereo not given)
inactive: Potency [1] | outcome [2] | activity change, positive = activation [4] -0.964% | Potency [5] | Potency [6] | Potency [7] | Potency [8] | Potency [9]
active: Potency [3] 357 nM

CCOc1ccc2[nH]cc(C(=O)NCc3ccccc3)c(=O)c2n1
inactive: Potency [1] | outcome [2] | Potency [3] | activity change, positive = activation [4] -48.4% | Potency [5] | Potency [6] | Potency [7] | Potency [8] | Potency [9]

CCCCCC/C=C/C=O
inactive: Potency [1] | outcome [2] | Potency [3] | activity change, positive = activation [4] 2.49% | Potency [5] | Potency [6] | Potency [7] | Potency [8] | Potency [9]

CC(C)(C)c1cc(CCC(=O)OCC(COC(=O)CCc2cc(C(C)(C)C)c(O)c(C(C)(C)C)c2)(COC(=O)CCc2cc(C(C)(C)C)c(O)c(C(C)(C)C)c2)COC(=O)CCc2cc(C(C)(C)C)c(O)c(C(C)(C)C)c2)cc(C(C)(C)C)c1O
inactive: Potency [1] | outcome [2] | Potency [3] | Potency [5] | Potency [6] | Potency [7] | Potency [8] | Potency [9]

CCCCOc1cc(C(=O)OCCN(CC)CC)ccc1N
inactive: Potency [1] | outcome [2] | Potency [3] | Potency [5] | Potency [6] | Potency [7] | Potency [8]

CC(O)C1CCCCC1 (stereo not given)
inactive: Potency [1] | outcome [2] | Potency [3] | activity change, positive = activation [4] 6.48% | Potency [5] | Potency [6] | Potency [7] | Potency [9]

c1ccc(OCc2ccc(CCCN3CCOCC3)cc2)cc1
active: Potency [6] 19 µM
inactive: Potency [1] | outcome [2] | Potency [3] | activity change, positive = activation [4] -24.5% [at 42.5 µM] | Potency [5] | Potency [7] | Potency [8] | Potency [9]

CCCCOC(=O)/C=C\C(=O)OCCCC
inactive: Potency [1] | outcome [2] | Potency [3] | activity change, positive = activation [4] -7.95% | Potency [5] | Potency [6] | Potency [7]

CC(=O)N(CC(=O)N(C)C)c1ccccc1
inactive: Potency [1] | outcome [2] | Potency [3] | activity change, positive = activation [4] 0.995% [at 42.5 µM] | Potency [5] | Potency [6] | Potency [7] | Potency [8] | Potency [9]

CN1CCC(=C2c3ccccc3CCc3sccc32)CC1
inactive: Potency [1] | outcome [2] | Potency [3] | activity change, positive = activation [4] -9.84% [at 42.5 µM] | Potency [5] | Potency [7] | Potency [8] | Potency [9]

O=c1c2ccccc2nnn1CCl
inactive: Potency [1] | outcome [2] | Potency [3] | Potency [5] | Potency [6] | Potency [7] | Potency [8] | Potency [9]

Cl/C(=C\n1cncn1)c1ccc(Cl)cc1Cl
inactive: Potency [1] | outcome [2] | Potency [3] | activity change, positive = activation [4] -21.8% [at 42.5 µM] | Potency [5] | Potency [6] | Potency [7] | Potency [8] | Potency [9]

CC(C)(C)C(=O)OCOP(=O)(COCCn1cnc2c(N)ncnc21)OCOC(=O)C(C)(C)C
active: Potency [1] 277 nM | Potency [6] 0.756 µM
inactive: outcome [2] | Potency [3] | activity change, positive = activation [4] -1.22% [at 42.5 µM] | Potency [5] | Potency [7] | Potency [8] | Potency [9]

CCN1CCC[C@H]1CNC(=O)c1c(OC)ccc(Br)c1OC
inactive: Potency [1] | outcome [2] | Potency [3] | Potency [5] | Potency [6] | Potency [7] | Potency [8] | Potency [9]

CC(=O)NCCCS(=O)(=O)O
inactive: Potency [1] | outcome [2] | Potency [3] | Potency [5] | Potency [6] | Potency [8]
active: Potency [7] 18.9 µM | Potency [9] 16.9 µM

CCCC[C@H]1CN(CC2CCOCC2)C(=O)OC12CCN(C1(C)CCN(C(=O)c3c(C)ncnc3C)CC1)CC2
inactive: Potency [1] | outcome [2] | Potency [3] | activity change, positive = activation [4] -0.219% | Potency [5] | Potency [6] | Potency [7] | Potency [9]

CC1=CCC(C(C)C)C=C1 (stereo not given)
inactive: Potency [1] | outcome [2] | Potency [3] | Potency [5] | Potency [6] | Potency [7] | Potency [8] | Potency [9]

NCCCN(CCO)CCO
inactive: Potency [1] | outcome [2] | Potency [3] | Potency [5] | Potency [6] | Potency [7] | Potency [8] | Potency [9]

CC(=O)O[C@@H]1C(=O)O[C@@H]2[C@H]1OC(=O)[C@@H]2OC(C)=O
inactive: Potency [1] | outcome [2] | Potency [3] | Potency [5] | Potency [6] | Potency [7] | Potency [8] | Potency [9]

CCCCCCCCCCCCCCCCCBr
inactive: activation (H2AX phosphorylation) [1] -1.13% [at 31.6 µM] | activation [2] -0.885% [at 15.8 µM] | activity change, negative = cytotoxicity [3] 1.9% [at 31.6 µM] | activity change, negative = cytotoxicity [5] 0.544% [at 15.8 µM] | activity change, negative = cytotoxic [6] 6.52% [at 15.8 µM] | cytotoxicity [7] -0.244% [at 15.8 µM] | activity change, negative = cytotoxic [8] 11.3% [at 15.8 µM] | cytotoxicity increase [9] -9.92% [at 15.8 µM]

Cc1ccc(C(=O)C(C)CN2CCCCC2)cc1 (stereo not given)
inactive: Potency [1] | outcome [2] | Potency [3] | activity change, positive = activation [4] 4.97% [at 42.5 µM] | Potency [5] | Potency [6] | Potency [7] | Potency [8] | Potency [9]

Cn1c(NCCN(CCO)CCCc2ccc([N+](=O)[O-])cc2)cc(=O)n(C)c1=O
inactive: Potency [1] | outcome [2] | Potency [3] | activity change, positive = activation [4] 4.48% [at 42.5 µM] | Potency [5] | Potency [6] | Potency [7] | Potency [8] | Potency [9]

O=C(NN1CCCC1)NS(=O)(=O)c1ccc(Cl)cc1
inactive: Potency [1] | outcome [2] | Potency [3] | activity change, positive = activation [4] 5.66% [at 42.5 µM] | Potency [5] | Potency [6] | Potency [7] | Potency [8] | Potency [9]

CCCCCCCCCO
inactive: Potency [1] | outcome [2] | Potency [3] | activity change, positive = activation [4] 5.42% | Potency [5] | Potency [6] | Potency [7] | Potency [8] | Potency [9]

FC(F)(F)C(F)(F)C(F)(F)C(F)(F)C(F)(F)C(F)(F)CCI
inactive: Potency [1] | outcome [2] | Potency [3] | Potency [5] | Potency [6] | Potency [7] | Potency [8] | Potency [9]

CCCCOC(=O)c1ccccc1C(=O)OCC(CC)CCCC (stereo not given)
inactive: Potency [1] | outcome [2] | Potency [3] | Potency [5] | Potency [6] | Potency [7] | Potency [8] | Potency [9]

COc1ccc2[nH]c(S(=O)Cc3ncc(C)c(OC)c3C)nc2n1 (stereo not given)
inactive: Potency [1] | outcome [2] | Potency [3] | activity change, positive = activation [4] -23.9% [at 42.5 µM] | Potency [5] | Potency [6] | Potency [7] | Potency [8] | Potency [9]

NC(=S)N/N=C/c1cccnc1
inactive: Potency [1] | outcome [2] | Potency [3] | activity change, positive = activation [4] 0.0845% [at 42.5 µM] | Potency [5] | Potency [6] | Potency [7] | Potency [8] | Potency [9]

CCCCCCCCCCCCCCCC(=O)OC/C=C(C)/C=C/C=C(C)/C=C/C1=C(C)CCCC1(C)C
inactive: Potency [1] | outcome [2] | Potency [3] | Potency [5] | Potency [6] | Potency [7] | Potency [8] | Potency [9]

C=C(C)C(=O)OCCN(C)C
inactive: Potency [1] | outcome [2] | Potency [3] | Potency [5] | Potency [6] | Potency [7] | Potency [8] | Potency [9]
